# Screening data as filed in PubChem BioAssay.
# Shown are actives, neighbours in structure and some others; about 7.8% of the full set was active somewhere.
# VACV mCherry inh: qHTS for Stage-Specific Inhibitors of Vaccinia Orthopoxvirus: mCherry Reporter Primary qHTS | Vaccinia virus mCherry reporter infection, fluorescence | Potency, µM (top dose mostly 36.5 µM), for the others: at the highest dose activity change, negative = inhibition, most hits filed as inhibitors | 310,000 compounds, 0.63% hits; calls by dose curve; tested in A549 cells; further: potency means the concentration at half of the fitted maximal effect; nearly all actives have a fitted effect of over 35% in size
# HCMV antiviral: qHTS Assay for inhibitors of the human cytomegalovirus (HCMV) | HFF cells, HCMV-luciferase reporter, 72 h; hits give low values | activity change, negative = inhibition, % at 57.5 µM | 410,000 compounds, 4.5% hits; in the data active means activity change below about -60%; inconclusive means no clear call, values can overlap the other calls; inactive means above about -39%
#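 Two-dose cell screen: HFF monolayers treated with compounds and infected with luciferase-expressing HCMV at 1 PFU/cell, 72 h at 37C, then lysed for luciferase measurement.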
# LASV entry inh: qHTS for Inhibitors of binding or entry into cells for Lassa Virus. 300,000 compounds, 1.2% hits. Potency, µM (top dose mostly 37.9 µM), for inactives: at the highest dose activity change, negative = inhibition, hits mostly inhibitors. Lassa virus pseudotype entry inhibition, cell reporter; calls by dose curve; tested in HEK293 cells; further: potency means the concentration at half of the fitted maximal effect; nearly all actives have a fitted effect of over 50% in size
# Marburg entry inh: qHTS for inhibitors of binding or entry into cells for Marburg Virus; Marburg virus pseudotyped entry inhibition, cell reporter; Potency, µM (series often up to 37.8 µM), for the others: top-dose activity change, negative = inhibition, actives largely listed as inhibitors; 300,000 compounds, 1.8% hits; AID 540276, 2011; calls by dose curve; tested in HEK293 cells; further: potency means the concentration at half of the fitted maximal effect
# HCV inh: qHTS Assay for Inhibitors of Hepatitis C Virus (HCV) | Huh7.5.1 HCVcc-Cre infection, luciferase reporter, 44 h | Potency, µM (series often up to 41.8 µM), for inactives: top-dose activity change, negative = inhibition, usual class: inhibitors | 340,000 compounds, 3.4% hits; active means well fitted inhibition curve with a large enough effect; inconclusive means small, poorly fitted or top-dose-only effect, or another doubt; inactive means no such curve, though single readings can be large or run the other way; further: potency means the concentration at half of the fitted maximal effect
#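 Cells (1,000/well) were plated 4 h before compound, then infected with HCVcc-Cre virus (~0.5 moi). After 44 h further culture, infection was read as luciferase luminescence following a 15 min substrate incubation at room temperature.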
# VACV Venus inh: qHTS for Stage-Specific Inhibitors of Vaccinia Orthopoxvirus: Venus Reporter Primary qHTS; Vaccinia virus Venus reporter expression, fluorescence; Potency, µM (series often up to 36.5 µM), inactives show at the top dose activity change, negative = inhibition, actives largely listed as inhibitors; 330,000 compounds, 0.46% hits; AID 720580, 2013; calls by dose curve; tested in A549 cells; further: potency means the concentration at half of the fitted maximal effect; nearly all actives have a fitted effect of over 30% in size
# * hit, by the source's call; i = inactive; ? = inconclusive; nt = no result given; + = active, no number; [ ] = remark or other dose. On the % scale 0 is the no-effect control and ±100 the full control effect.
SMILES,VACV mCherry inh,HCMV antiviral,LASV entry inh,Marburg entry inh,HCV inh,VACV Venus inh
O=C1CS(=O)(=O)C2(C(=O)N(Cc3ccccc3Cl)c3ccccc32)N1c1ccc(F)cc1 (centres undefined),9%,-3,-14%[46.1 µM],nt,nt,4%
CCc1cc(/C(Cc2ccccn2)=N\O)c(O)cc1O,nt,?,-3%,-2%,22µM*,nt
Cc1ccccc1NC(=O)CSc1nnc(-c2ccccn2)o1,-10%,59,13%[46.1 µM],?,16%,-9%
COCCN(CCOC)c1ncnc2c1c(-c1ccccc1)cn2-c1ccc(C)c(Cl)c1,-11%,?,-3%[46.1 µM],nt,nt,-13%
N#C/C(=C/c1ccc(Sc2nc3ccccc3[nH]2)o1)c1cccc(Br)c1,20µM*,-85*,-26%,?,8.9µM*,?
Cn1nc(-c2ccc(OCC(=O)Nc3ccc(Cl)cc3)cc2)c2ccccc2c1=O,-24%[7.34 µM],35,0%[46.1 µM],-4%[46.1 µM],nt,-9%[7.34 µM]
COc1ccc(Cn2c(SCc3ccc(C)cc3)nc3cc(OC)c(OC)cc3c2=N)cc1Cl,-18%,-99*,10µM*,2.8µM*,?,-17%
Cc1ccc2nc(/C(C#N)=C\c3ccc(N4CCOCC4)o3)[nH]c2c1,17%,137,-29%,?,?,i
CCOc1ccc(NC(=O)Nc2nc(SCC)ns2)cc1,-29%,-61*,?,?,?,-25%
CCOC(=O)CSC1=C(C#N)C(c2ccc3c(c2)OCO3)CC(=O)N1 (centres undefined),-30%,-13,-29%,16µM*,?,?
COC(=O)c1ccc(NC(=O)Nc2cccc(F)c2)cc1,-12%,-11,?,?,10µM*,-21%
CCS(=O)(=O)N1CCc2cc(OC)c(OC)cc2C1,-10%,34,15%,0%,6%,-6%
C=C1C=C(C(F)F)n2ncc(C(=O)NCc3ccccc3)c2N1,-1%,nt,nt,nt,nt,-17%
CCOC(=O)c1[nH]c2ccc(OC)cc2c1NC(=S)N1CCN(c2cccc(C)c2C)CC1,?,-12,?,2.2µM*,10µM*,?
Cc1cc(C(=O)CSc2nnc(N)s2)c(C)n1Cc1cccs1,-15%,-34,0.35µM*,1.6µM*,?,-25%
CCN(CC(=O)Nc1ccc(OC)cc1)C(=O)c1cc(S(=O)(=O)N(C)C)ccc1N1CCCC1,-15%,-35,-1%,5%[46.1 µM],11µM*,-10%
O=C(Nc1cccc(NC(=O)c2ccc([N+](=O)[O-])o2)c1)c1ccco1,13µM*,?,?,?,?,?
CC(C)NCC(O)c1ccc(O)c(O)c1 (centres undefined),-9%,?,3%,?,13%,1%
CCN(CC)CCCNC(=O)c1nn(-c2ccc(C)cc2)c(=O)c2c1c1ccccc1n2C,13%,-23,-14%[46.1 µM],?,nt,3%
COc1ccc(CN(C)CC(O)COc2ccc(-c3ccccc3)cc2)cc1OC (centres undefined),i,29,?,?,7.1µM*,-26%
Cc1ccc(S(=O)(=O)N(CC(=O)Nc2ccc(F)cc2F)Cc2ccc(F)cc2)cc1,-12%,?,-23%[46.1 µM],9%[46.1 µM],nt,-8%
COc1ccc(NC(=O)c2cc(Br)ccc2Cl)c([N+](=O)[O-])c1,-4%,-63*,-13%,-10%[46.1 µM],-3%,-11%
CC(C)Oc1ccc(CNC(=O)c2ccc(NC(=O)c3nsc4ccccc34)cc2)cc1,8%,68,?,nt,nt,-8%
Cc1cc(C)c2oc(C(=O)Nc3nnc(C(C)C)s3)cc(=O)c2c1,nt,-66*,1%,8%,-6%,nt
Cn1cc(SCC(=O)N2CCOCC2)c2ccccc21,i,46,nt,nt,5%,-6%
SMILES,VACV mCherry inh,HCMV antiviral,LASV entry inh,Marburg entry inh,HCV inh,VACV Venus inh
O=[N+]([O-])c1cccnc1N1CCN(Cc2ccc3c(c2)OCO3)CC1,-6%,-16,0%,2%,2%,-15%
Cc1cc(Nc2ccc(F)cc2)c2ccccc2n1,-18%,-11,nt,nt,nt,-20%
NS(=O)(=O)c1ccc(NC(=O)COc2ccc(C(=O)c3ccc(F)cc3)cc2)cc1,nt,-23,nt,nt,14µM*,nt
O=[N+]([O-])c1ccc(O)c(/C=N\N=C2c3ccccc3-c3ccccc32)c1,-19%,-89*,?,14µM*,?,-14%
COc1ccccc1Nc1nn2c(=O)c3ccc(C(=O)NCc4ccc(F)cc4)cc3nc2s1,13µM*,-90*,?,nt,nt,?
CC(=O)N(Cc1cccnc1)c1nc2c(C)cccc2s1,i,5,-6%[46.1 µM],nt,nt,-13%
Cc1sc2ncnc(N/N=C/c3cccc(O)c3)c2c1C,-5%,?,28%,3.2µM*,?,-23%
Cn1cnc([N+](=O)[O-])c1Oc1cccc(O)c1,?,-16,-21%,-4%,-3%,?
O=C(Nc1ccc(N2CCOCC2)c(Cl)c1)c1ccc2c(c1)OCCO2,nt,-61*,nt,nt,11µM*,nt
CNc1ccc(C=O)cc1I,-11%,nt,nt,nt,nt,-10%
CCOC(=O)C1=C(C)NC(C)=C(C(=O)OCC)C1c1c(F)c(F)c(F)c(F)c1F,nt,nt,16µM*,?,nt,nt
CCOC(=O)N1CCN(S(=O)(=O)c2ccc(C(=O)NNc3nc4c(C)cccc4s3)cc2)CC1,-10%,-103*,?,?,?,-20%
COc1cc(-c2noc(C)c2C#CCCN2C(=O)c3ccccc3C2=O)cc(OC)c1OC,-15%,nt,nt,nt,nt,-7%
CCCOc1ccc(C(=O)Nc2ccc(S(=O)(=O)NC3=NCCCCC3)cc2)cc1,8.9µM*,-62*,-24%,?,?,?
CCOC(=O)c1cnc2c(ccc3ccccc32)c1NCCO,nt,8,1%,?,11µM*,?
CN(Cc1ccccc1N1CCCC1)C(=O)c1cc2cc(Cl)ccc2o1,nt,-6,nt,nt,11µM*,nt
Cc1ccc(S(=O)(=O)N(C)c2ccc(OCC(=O)Nc3nc4c(ccc5ccccc54)s3)cc2)cc1,i,24,2%,1.4µM*,?,-6%
O=C(Nc1ccc(Cl)cc1)c1cc2nc(-c3ccco3)cc(C(F)(F)F)n2n1,-19%,-21,-16%,9%,?,-5%
Cc1ccccc1Nc1nn2c(=O)c3ccc(C(=O)NCc4cccs4)cc3nc2s1,-23%,-19,?,nt,nt,?
CSc1ccc(C2c3[nH]c4ccccc4c3CCN2C(=O)CCc2ccccc2)cc1 (centres undefined),-5%,-79*,2.5µM*,nt,nt,7%
Cc1ccc(S(=O)(=O)N2CCOCC2)cc1C(=O)Nc1ccncc1,nt,11,nt,nt,6%,nt
